# Measurements published in PubChem BioAssay (Tox21).
# Inconclusive results are not listed. A call without a number means that no potency is given here. Unmarked numbers belong to inactive results. Calls of active or inactive are those of the source. Calls follow the shape of the dose curve; as a rule, active = well fitted curve in the direction sought with a large enough effect in the repeat runs; inconclusive = weak or mixed curves; inactive = no such curve, though single readings can be large; an effect the other way counts as inactive or inconclusive.
# Key:
# [1] = qHTS assay to identify small molecule antagonists of the estrogen related receptor (ERR) signaling pathway from Tox21 library - cell viability counter screen (AID 1224834); also: nearly all actives have a fitted effect of over 30% in size
# In short: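 Cytotoxicity of test substances is gauged in the same ERR cells used for the antagonist screen, after 17.5 h of compound treatment at 37 C, by CellTiter-Fluor fluorescence measured after 30 min.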
# [2] = biological target: Luciferin 4-monooxygenase (Photinus pyralis) (UniProt P08659); assay: qHTS assay to identify small molecule inhibitors of firefly luciferase (AID 1224835); also: nearly all actives have a fitted effect of over 25% in size; as to activity change, negative = inhibition: series mostly up to about 120 µM
# Luciferin 4-monooxygenase (Photinus pyralis), sequence (P08659 whole entry, looked up): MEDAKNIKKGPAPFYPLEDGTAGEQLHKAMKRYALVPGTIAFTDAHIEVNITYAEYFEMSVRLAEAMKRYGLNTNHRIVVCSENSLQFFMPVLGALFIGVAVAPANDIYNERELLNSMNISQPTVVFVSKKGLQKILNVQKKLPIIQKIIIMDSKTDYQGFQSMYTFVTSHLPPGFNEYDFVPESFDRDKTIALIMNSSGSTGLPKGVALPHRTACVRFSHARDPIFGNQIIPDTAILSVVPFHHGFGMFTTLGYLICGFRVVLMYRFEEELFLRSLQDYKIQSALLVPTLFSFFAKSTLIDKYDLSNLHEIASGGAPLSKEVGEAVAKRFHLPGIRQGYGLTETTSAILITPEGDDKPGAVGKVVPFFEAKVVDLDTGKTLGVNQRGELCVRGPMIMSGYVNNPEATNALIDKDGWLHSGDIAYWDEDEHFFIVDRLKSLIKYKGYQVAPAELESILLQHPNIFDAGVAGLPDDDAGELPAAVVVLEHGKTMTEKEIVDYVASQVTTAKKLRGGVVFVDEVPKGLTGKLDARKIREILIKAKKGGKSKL
# In short: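 Inhibition of purified Photinus luciferase is measured by luminescence. Substrate levels (D-luciferin, ATP) sit at their KM values. Each compound is tested in a concentration series.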
# [3] = qHTS assay to identify small molecule agonists of the constitutive androstane receptor (CAR) signaling pathway - cell viability counter screen (AID 1224836); also: nearly all actives have a fitted effect of over 45% in size; as to viability change, negative = cytotoxic: series mostly up to about 92 µM
# In short: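 Cells were seeded and incubated 4 hrs. Compounds were added across 15 concentrations together with PK11195 at 0.75 uM final. Plates were incubated 23 hrs at 37 C. CellTiter-Fluor was added and fluorescence measured.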
# Potency is read from the fitted curve at half-maximal effect.
structure (smiles),measurement,setting,value
CC1(C)[C@H]2CC[C@]1(C)C(=O)C2,Potency,[1],inactive
same,Potency,[2],inactive
same,Potency,[3],inactive
CSc1ccc(O)cc1C,Potency,[1],inactive
same,Potency,[2],inactive
same,Potency,[3],inactive
C=C(C)C1CCC(C)CC1O (stereo not given),Potency,[1],inactive
same,Potency,[2],inactive
same,Potency,[3],inactive
C=CC(=O)O[C@H]1C[C@@H]2CC[C@@]1(C)C2(C)C,Potency,[1],inactive
same,Potency,[2],inactive
same,Potency,[3],inactive
CCSCC,Potency,[1],inactive
same,Potency,[2],inactive
same,Potency,[3],inactive
CCNc1nc(NC(C)(C)C)nc(OC)n1,Potency,[1],inactive
same,Potency,[2],inactive
same,Potency,[3],inactive
Cc1ccc2n[nH]nc2c1,Potency,[1],inactive
same,Potency,[2],inactive
same,Potency,[3],inactive
CN1CCN(c2ccccc2/C=C2\SCCN(c3ccc(Cl)c(Cl)c3)C2=O)CC1,Potency,[1],54.5 µM (active)
same,Potency,[2],inactive
same,Potency,[3],43.3 µM (active)
C=COCCCC,Potency,[1],inactive
same,Potency,[2],inactive
same,Potency,[3],inactive
C=C[Si](C)(C)Cl,"viability change, negative = cytotoxic",[1],5.38% [at 8.39 µM]
same,"activity change, negative = inhibition",[2],5.1% [at 10.5 µM]
same,"viability change, negative = cytotoxic",[3],-0.0044% [at 8.39 µM]
Cc1ccc2sc3cccc(C)c3c2c1,Potency,[1],inactive
same,Potency,[2],inactive
same,Potency,[3],inactive
C=CC(=O)OCC(Br)CBr (stereo not given),Potency,[1],inactive
same,Potency,[2],inactive
same,Potency,[3],inactive
CC(C=O)c1ccccc1 (stereo not given),Potency,[1],inactive
same,Potency,[2],inactive
same,Potency,[3],inactive
N#Cc1nc(Cl)c(Cl)c(Cl)c1Cl,Potency,[1],27.3 µM (active)
same,Potency,[2],inactive
same,Potency,[3],43.3 µM (active)
O=C(O)C[C@H](O)C[C@H](O)/C=C/c1c(C2CC2)nc2ccccc2c1-c1ccc(F)cc1,"viability change, negative = cytotoxic",[1],0.576% [at 19 µM]
same,"activity change, negative = inhibition",[2],5.31% [at 23.6 µM]
same,"viability change, negative = cytotoxic",[3],-13.2% [at 19 µM]
CCCCCCCCCCCC(=O)Cl,Potency,[1],inactive
same,Potency,[2],39.9 µM (active)
same,Potency,[3],inactive
COCCC(=O)OC,Potency,[1],inactive
same,Potency,[2],inactive
same,Potency,[3],inactive
Nc1cc([N+](=O)[O-])ccc1Cl,Potency,[1],inactive
same,Potency,[2],inactive
same,Potency,[3],inactive
CCc1cccc(C)c1N(C(=O)CS(=O)(=O)O)C(C)COC (stereo not given),Potency,[1],inactive
same,Potency,[2],inactive
same,Potency,[3],inactive
Cc1c[nH]c(=O)[nH]c1=O,Potency,[1],inactive
same,Potency,[2],inactive
same,Potency,[3],inactive
CC(C)(C)c1cc(CCC(=O)OCCSCCOC(=O)CCc2cc(C(C)(C)C)c(O)c(C(C)(C)C)c2)cc(C(C)(C)C)c1O,Potency,[1],inactive
same,Potency,[2],inactive
same,Potency,[3],inactive
COc1ccc(OC)c(N=Nc2c(O)ccc3ccccc23)c1,Potency,[1],24.3 µM (active)
same,Potency,[2],6.33 µM (active)
same,Potency,[3],30.6 µM (active)
O=C(O)CN(CCCN(CC(=O)O)CC(=O)O)CC(=O)O,"viability change, negative = cytotoxic",[1],11.6% [at 19 µM]
same,"activity change, negative = inhibition",[2],0.284% [at 23.6 µM]
same,"viability change, negative = cytotoxic",[3],-21.6% [at 19 µM]
C=CC(=O)OCCOC1C2CCC1C1CC=CC12 (stereo not given),"viability change, negative = cytotoxic",[1],-4.69% [at 19 µM]
same,"activity change, negative = inhibition",[2],-9.04% [at 23.6 µM]
same,"viability change, negative = cytotoxic",[3],-2.57% [at 19 µM]
NC(=O)C1CO1 (stereo not given),Potency,[1],inactive
same,Potency,[2],inactive
same,Potency,[3],inactive
N#CCCOCCC#N,Potency,[1],inactive
same,Potency,[2],inactive
same,Potency,[3],inactive
O=[N+]([O-])c1ccc(CO)cc1,Potency,[1],inactive
same,Potency,[2],inactive
same,Potency,[3],inactive
CCN(CC)c1ccc2c(c1)Oc1cc(N(CC)CC)ccc1C21OC(=O)c2ccccc21,Potency,[1],6.68 µM (active)
same,Potency,[2],13.8 µM (active)
same,Potency,[3],8.41 µM (active)
CC1(C)[C@H](C(=O)OCc2cccc(Oc3ccccc3)c2)[C@@H]1C=C(Cl)Cl,Potency,[1],inactive
same,Potency,[2],inactive
same,Potency,[3],inactive
SC1CCCCC1,Potency,[1],inactive
same,Potency,[2],inactive
same,Potency,[3],inactive
Cc1ccc(S(=O)(=O)C(I)I)cc1,Potency,[1],61.1 µM (active)
same,Potency,[2],39.9 µM (active)
same,Potency,[3],48.6 µM (active)
CC(C)(C)C1=CC(=O)C(C(C)(C)C)=CC1=O,Potency,[1],inactive
same,Potency,[2],inactive
same,Potency,[3],inactive
CC/C=C(\C)C=O,Potency,[1],inactive
same,Potency,[2],inactive
same,Potency,[3],inactive
Cc1cc(C)c(O)c(C(C)(C)C)c1,Potency,[1],inactive
same,Potency,[2],inactive
same,Potency,[3],inactive
C=C(C)CCO,Potency,[1],inactive
same,Potency,[2],inactive
same,Potency,[3],inactive
NCc1ccco1,Potency,[1],inactive
same,Potency,[2],inactive
same,Potency,[3],inactive
COc1c(Br)cc(Br)c(C)c1Br,Potency,[1],inactive
same,Potency,[2],inactive
same,Potency,[3],inactive
CN1CCN(C)CC1,Potency,[1],inactive
same,Potency,[2],inactive
same,Potency,[3],inactive
Clc1ccc2c(Cl)ccnc2c1,Potency,[1],inactive
same,Potency,[3],inactive
CCCCNc1ccc(NCCCC)c2c1C(=O)c1ccccc1C2=O,"viability change, negative = cytotoxic",[1],-12.4% [at 19 µM]
same,"viability change, negative = cytotoxic",[3],-17.5% [at 19 µM]
O=C(Cl)c1ccc(Cl)cc1Cl,Potency,[1],inactive
same,Potency,[2],25.2 µM (active)
same,Potency,[3],inactive
O=[N+]([O-])c1ccc(O)c2ncccc12,Potency,[1],11.9 µM (active)
same,Potency,[3],inactive
CCOc1nc(F)cc2nc(S(=O)(=O)Nc3c(Cl)cccc3C(=O)OC)nn12,Potency,[1],inactive
same,Potency,[3],inactive
